Test results from ChEMBL document CHEMBL3988442, “University of Dundee, Small-Polar-MMV Screening Library” (2021).
The whole screen tested about 48,000 compounds, of which about 13,000 (27%) showed an effect of 50% or more. Some of the results follow.

What follows are compounds tested on Wolbachia pipientis (assay: Anti-Wolbachia Cell-Based Screen). Conditions: 5 µM.
Format: functional
Design: scale not given: in the data most compounds retested in dose-response had high values
With `O=C(NCc1cc(Cl)ccn1)NCc1ccco1` the “Percent Effect” value was -0.04027%. In the case of `O=C(NCC(O)c1ccsc1)c1sccc1OC(F)F` (configuration not stated), the “Percent Effect” value is reported as -10.31%. `CCN1CCO[C@@H]2CN(C(=O)NCc3ccccc3)CC[C@@H]2C1` was tested, and the “Percent Effect” value was 91.66%. In the case of `CC1(C)OCC(CNC(=O)c2cnn(-c3cc(Cl)ccc3Cl)c2N)O1` (configuration not stated), the “Percent Effect” value is reported as -0.3036%. In the case of `COCCN(CCC#N)S(=O)(=O)c1cc(F)cc(F)c1`, the “Percent Effect” value is reported as -7.872%. For `Cc1ccc(CNC(CN2CCN(C)CC2)c2ccccc2)cc1` (configuration not stated), the “Percent Effect” value was 3.62%. For `CCCc1nnc(N(C)CC2CCN(CC(C)C)C2)o1` (configuration not stated), the “Percent Effect” value was 22.96%. With `COc1ccc(OCc2nc(C(=O)N3CC(O)C3)co2)cc1` the “Percent Effect” value was -10.13%. With `CN1CC(c2ccccc2)CC2(CCN(C(=O)c3cccnn3)CC2)C1` (configuration not stated) the “Percent Effect” value was 0.4144%. In the case of `O=C(CC1CCC2(CC1)CCN(Cc1cccnc1)CC2)N1CC=CC1.O=C(O)C(F)(F)F.O=C(O)C(F)(F)F`, the “Percent Effect” value is reported as 82.49%. `CCc1ccc(CN2CCN(Cc3ncc[nH]3)[C@H]3CS(=O)(=O)C[C@H]32)nc1` was tested, and the “Percent Effect” value was 8.56%. With `CNc1ncc(CN(C)Cc2cc(O)c3cc(F)ccc3n2)cn1` the “Percent Effect” value was -2.585%. With `CC(=O)Nc1nc(COc2nc(C)no2)cs1` the “Percent Effect” value was -3.939%. `CCc1nnc(CN(CC)C(=O)CCc2scnc2C)o1` was tested, and the “Percent Effect” value was -3.701%. For `O=C(Cc1cnc(-c2c(Cl)cccc2Cl)s1)N1CCOCC1`, the “Percent Effect” value was 134.1%. `CNC(=O)[C@@H](c1ccccc1OC)N1CCC[C@H]1C(=O)NC1CC1.Cl` was tested, and the “Percent Effect” value was -3.931%. In the case of `CCOC(=O)c1ccc(CNC(=O)c2ccncc2Cl)o1`, the “Percent Effect” value is reported as 1.896%. In the case of `CC(C)c1nc(C2CCCN2Cc2ccn(C)c(=O)c2)no1` (configuration not stated), the “Percent Effect” value is reported as -1.235%. In the case of `Cc1ccc(N2CCCC(N(C)Cc3cc(C)no3)C2)nn1` (configuration not stated), the “Percent Effect” value is reported as 1.683%. In the case of `Cc1nc2c(c(N(C)CC3Cc4ccccc4CN3C)n1)CCNCC2` (configuration not stated), the “Percent Effect” value is reported as -8.073%. With `CCOc1cc(C(=O)NS(C)(=O)=O)cc(-c2ccccc2)c1OC` the “Percent Effect” value was 4.998%. With `COC(=O)c1ccc(-c2noc(CN(CCO)Cc3cccs3)n2)cc1` the “Percent Effect” value was 109.2%. `CO[C@@H]1CCC[C@@H](NC(=O)C(C)(C)c2cccc(F)c2)[C@H]1O` was tested, and the “Percent Effect” value was 116.6%. `Cc1noc(CCNC(=O)c2ccc(N(C)C)c(F)c2)n1` was tested, and the “Percent Effect” value was -15.61%. In the case of `CCNC(=O)Cc1ccc(NC(=O)NC(CC)c2ccncc2)cc1` (configuration not stated), the “Percent Effect” value is reported as 3.124%. With `O=C(C1CCCCC1)N1CCCC([C@@H]2C[C@H](C(F)F)n3ncnc3N2)C1` (some centres not stated) the “Percent Effect” value was 100.7%. In the case of `CN(C)c1ncnc2c1CCN(CC1CCOCC1)CC2.O=C(O)C(F)(F)F`, the “Percent Effect” value is reported as -9.241%. With `CCN1CCCC(C)(C(=O)NCCc2nnc(C)[nH]2)C1` (configuration not stated) the “Percent Effect” value was 0.7717%. For `O=C(Nc1ccc(Cl)cc1C(=O)NCCN1CCOCC1)c1ccco1`, the “Percent Effect” value was 134.1%. With `Cc1ccc(CN2CCC3(CCN(S(=O)(=O)c4ccccc4)C3)C2)o1` (configuration not stated) the “Percent Effect” value was -12.36%. For `CNc1cncc(C2CCN(C(=O)c3cnco3)CC2)n1`, the “Percent Effect” value was 87.6%. With `COc1ccc(C(=O)N2CCN(CCO)CC2)c(F)c1` the “Percent Effect” value was 102.7%. For `O=C(C1CC(=O)N(c2n[nH]c3cc(Br)ccc23)C1)N1CCCC1` (configuration not stated), the “Percent Effect” value was 93.67%. `O=S(=O)(c1cccnc1)N1CCN(CC(O)c2cccs2)CC1` (configuration not stated) was tested, and the “Percent Effect” value was -0.3613%. For `CC[C@@]1(O)CCN(c2ncc(Cl)cc2C(F)(F)F)C[C@H]1O`, the “Percent Effect” value was -3.293%. `O=C(CCOCC(F)(F)F)NS(=O)(=O)c1cccnc1` was tested, and the “Percent Effect” value was 3.556%. In the case of `Cc1nnc(N2C[C@H](OCc3cccnc3)[C@H]3OCCC[C@H]32)s1.O=C(O)C(F)(F)F.O=C(O)C(F)(F)F`, the “Percent Effect” value is reported as -2.334%. In the case of `CN(C(=O)OC(C)(C)C)C1CCN(C(=O)c2ccc(Cl)o2)C1` (configuration not stated), the “Percent Effect” value is reported as -6.554%. With `O=C(O)c1cc(-n2cc3c(n2)CCC3)cc(S(=O)(=O)NC2CCCC2)c1` the “Percent Effect” value was -14.64%. In the case of `CC1(C)Cc2c(cnn2-c2cccc(F)c2)C(NC2CCSCC2)C1` (configuration not stated), the “Percent Effect” value is reported as 7.076%. With `Cc1cnn(CC2CCCN2Cc2nnc(Cc3ccccc3)o2)c1` (configuration not stated) the “Percent Effect” value was 6.561%. With `CC(C)C1CN(C(=O)c2cc(F)cc3[nH]cnc23)CCS1` (configuration not stated) the “Percent Effect” value was 102.4%. In the case of `CCOCCn1nc(C)cc1C(=O)N1CCOCC(CO)C1` (configuration not stated), the “Percent Effect” value is reported as -4.092%. With `CCC(CC)(CNC(=O)OC(C)(C)C)NC(=O)C1CC1` the “Percent Effect” value was 0.8539%. In the case of `C1CCC(CNC2CCSCC2)(N2CCOCC2)CC1`, the “Percent Effect” value is reported as -18.78%. For `Cn1nnnc1SCCNC(=O)C1CCN(C(=O)C2CC2)CC1`, the “Percent Effect” value was 0.3316%. In the case of `O=C(NCc1cc(F)ccc1F)Nc1ccn(CC(F)F)n1`, the “Percent Effect” value is reported as -16.02%. For `CSc1ncccc1C(=O)NCc1ccc(N(C)C)cc1`, the “Percent Effect” value was 175.4%. In the case of `O=C(c1cc(C2CC2)on1)N1CCC(Oc2ncccc2Cl)CC1`, the “Percent Effect” value is reported as 9.581%. In the case of `COCc1cccc(C(=O)N2CCN(C3=NCC(C)(C)S3)CC2)c1`, the “Percent Effect” value is reported as 0.6755%. In the case of `O=C(NCCc1ccccc1)C1CCN(C(=O)Cn2cncn2)C1` (configuration not stated), the “Percent Effect” value is reported as 175.5%. With `Cc1cc(C(=O)N2CCCC2c2nnc3n2CCCCC3)no1` (configuration not stated) the “Percent Effect” value was -10.19%. `CCCN(C(=O)c1ccncc1)c1nc2c(s1)CCc1c-2cnn1C` was tested, and the “Percent Effect” value was 62.27%. For `O=C(CCOc1cccc(F)c1)N1CCCC(n2cncn2)C1` (configuration not stated), the “Percent Effect” value was -0.888%. With `CCN(CC)c1ccc(NC(=O)NC(C)Cn2cccn2)cn1` (configuration not stated) the “Percent Effect” value was -15.96%. For `CC(C)(C)c1n[nH]c(C2CN(C(=O)c3ccsc3)CCO2)n1` (configuration not stated), the “Percent Effect” value was -3.296%. With `Cc1cccc(CN(C)Cc2nc3c(cnn3C)c(=O)[nH]2)c1` the “Percent Effect” value was -4.984%. `COc1ncccc1C(=O)NCC(C)Oc1cccnc1` (configuration not stated) was tested, and the “Percent Effect” value was -11.32%. `Cc1ncncc1C(=O)Nc1cnn(CC(=O)NC2CCCC2)c1` was tested, and the “Percent Effect” value was 0.1635%. With `CCC1=N[C@@]2(CC[C@@H]3CN(Cc4ccccc4C)C[C@@H]32)C(=O)N1C.O=C(O)C(F)(F)F` the “Percent Effect” value was 114.6%. For `Cc1ccccc1S(=O)(=O)N1CCCCC1c1ccn[nH]1` (configuration not stated), the “Percent Effect” value was 0.4281%. `OCCCN1CCc2[nH]nc(C(c3ccccc3)c3ccccc3)c2C1` was tested, and the “Percent Effect” value was -10.74%.
